The text below walks through data of PubChem BioAssay (EPA / NIEHS).

Records with an inconclusive call do not appear. A structure can be active in one record and inactive in another. Activity calls are given as the source filed them. Rule for the calls, unless noted: active = hit-call score of the fitted dose curve at least 0.9, where 1 is the maximum; inactive = score below 0.9.

For the first experiment, the target named is human Vitamin D Receptor (VDR), VDR (gene 7421) (UniProt P11473). Put plainly: ATG_VDR_TRANS: Attagene TRANS-FACTORIAL HepG2 Assay for human Vitamin D Receptor (VDR) (AID 2283022; active = hit-call score of the fitted dose curve at least 0.9, where 1 is the maximum).
human Vitamin D Receptor (VDR), VDR (gene 7421), sequence (P11473 whole entry, looked up): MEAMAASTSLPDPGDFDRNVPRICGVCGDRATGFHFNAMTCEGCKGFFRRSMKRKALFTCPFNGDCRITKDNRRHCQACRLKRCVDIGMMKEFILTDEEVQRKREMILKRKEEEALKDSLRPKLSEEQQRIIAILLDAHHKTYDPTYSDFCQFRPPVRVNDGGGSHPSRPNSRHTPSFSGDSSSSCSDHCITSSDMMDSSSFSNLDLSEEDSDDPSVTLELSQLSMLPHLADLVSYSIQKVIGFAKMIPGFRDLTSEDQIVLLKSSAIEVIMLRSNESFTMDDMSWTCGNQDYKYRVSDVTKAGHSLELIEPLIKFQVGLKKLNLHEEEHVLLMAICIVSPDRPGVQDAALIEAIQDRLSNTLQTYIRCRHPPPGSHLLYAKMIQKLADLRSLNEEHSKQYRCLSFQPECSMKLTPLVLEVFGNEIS
Details: not given
Summed up: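 RT-PCR/capillary electrophoresis read-out of reporter mRNA induction in transiently transfected HepG2; 24 h dosing; chimeric NR-Gal4 (TRANS format); gain-of-signal fit against DMSO baseline.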
As for `CCCCOC(=O)CCCCC(=O)OCCCC`, the compound was called inactive.
Still for that read-out and setting: the value for `C=CCCCCCCCCCCCC` was “inactive”; that for `Cc1ccc(C(C)(C)C)c(O)c1` was “inactive”; that for `Oc1ccccc1O` was “inactive”.
In the case of `CC(=O)[C@@]1(O)CC[C@H]2[C@@H]3CCC4=CC(=O)CC[C@]4(C)[C@H]3CC[C@@]21C`, the outcome was inactive.
The same measure, in the same setting: the value for `CCN(CC)CCOc1ccc(C(=C(Cl)c2ccccc2)c2ccccc2)cc1` was “inactive”.
In the case of `CS(=O)(=O)c1ccc([C@@H](C[C@H]2CCC(=O)C2)C(=O)Nc2cnccn2)cc1Cl`, the compound was called inactive.
Same read-out and setting: the value for `O=NO` was “inactive”.
With `CC(=O)O[C@]1(C(C)=O)CC[C@H]2[C@@H]3C=C(Cl)C4=CC(=O)[C@@H]5C[C@@H]5[C@]4(C)[C@H]3CC[C@@]21C`, the concentration at half-maximal activity (AC50) is 148 µM (active) and the compound was classed as inactive.
For `CCCCC(CC)CO` (centres undefined), the compound was classed as inactive.
Turning to `COc1ccc(OC(F)(F)F)cc1CN[C@H]1CCCN[C@H]1c1ccccc1`, the compound was called inactive.
With `CCc1nc(N)nc(N)c1-c1ccc(Cl)cc1`, the outcome was inactive.
On the same count and under the same terms, the value for `O=C1CCCCC1` was “inactive”; that for `O=C(O)CN(CC(=O)O)CC(=O)O` was “inactive”.

Read-out in the next experiment: not listed separately
The experiment can be described thus: BSK_3C_SRB: Viability Assessment in the BioMAP Diversity Plus: 3C Assay (AID 2283023).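 Note: cells read 24 h after compound dosing; fitted both ways against DMSO so a hit may be signal rise or drop.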 To be noted: primary human endothelial cells (HUVEC). Summed up: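 HUVEC, 24 h post-dose; 10% TCA fix, 0.1% SRB stain, A560 nm. Bidirectional curve fit vs DMSO negative control.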
Take `CN(C)C(=O)NC1(c2ccccc2)CCN(CCC[C@]2(c3ccc(Cl)c(Cl)c3)CCCN(C(=O)c3ccccc3)C2)CC1`: the AC50 is 6.65 µM (active).
`CCCCOC(=O)CCCCC(=O)OCCCC`: the outcome was inactive.
Same read-out and setting: the value for `C=CCCCCCCCCCCCC` was “inactive”.
For `Nc1nc(Cl)nc2c1ncn2[C@H]1C[C@H](O)[C@@H](CO)O1`, the result was inactive.
Consider `Cc1ccc(C(C)(C)C)c(O)c1`, for which the outcome was inactive.
As for `Oc1ccccc1O`, the AC50 is 4.44 µM (active).
As to `CCCCC(CC)COC(=O)CCCCCCCC(=O)OCC(CC)CCCC` (centres undefined), the outcome was inactive.
Same read-out and setting: the value for `CC(=O)[C@@]1(O)CC[C@H]2[C@@H]3CCC4=CC(=O)CC[C@]4(C)[C@H]3CC[C@@]21C` was “inactive”; that for `CCCCCCCCCCCCCCOS(=O)(=O)O` was “inactive”; that for `O=C(O)c1cccnc1` was “inactive”.
As to `Nc1nc(=S)c2[nH]cnc2[nH]1`, the outcome was inactive.
Regarding `CCN(CC)CCOc1ccc(C(=C(Cl)c2ccccc2)c2ccccc2)cc1`, the concentration at half-maximal activity (AC50) was 11.7 µM (active).
For `CCCCc1nc2cccnc2n1Cc1ccc(-c2ccccc2-c2nnn[nH]2)cc1`, the result was inactive.
The same measure, in the same setting: the value for `CC(C)c1cccc(C(C)C)c1` was “inactive”.
Same read-out and setting: the value for `O=C1O[C@H]([C@H](O)CO)C(O)=C1O` was “inactive”; that for `O=[Si]=O` was “inactive”.
For the compound `CC(=O)O`, the outcome was inactive.
Same read-out and setting: the value for `CS(=O)(=O)c1ccc([C@@H](C[C@H]2CCC(=O)C2)C(=O)Nc2cnccn2)cc1Cl` was “inactive”; that for `CC(C)(O)c1ccc(CNC(=O)c2cccnc2Oc2ccc(F)cc2)cc1` was “inactive”.
For `O=NO`, the result was inactive.
On to `CC(=O)O[C@]1(C(C)=O)CC[C@H]2[C@@H]3C=C(Cl)C4=CC(=O)[C@@H]5C[C@@H]5[C@]4(C)[C@H]3CC[C@@]21C`, for which the AC50 was 29.8 µM (active).
As to `CCCCC(CC)CO` (centres undefined), the result was inactive.
As for `COc1ccc(OC(F)(F)F)cc1CN[C@H]1CCCN[C@H]1c1ccccc1`, the AC50 was 15 µM (active).
Regarding `CCc1nc(N)nc(N)c1-c1ccc(Cl)cc1`, the result was inactive.
Regarding `O=C1CCCCC1`, the result was inactive.
The same measure, in the same setting: the value for `O=C(O)CN(CC(=O)O)CC(=O)O` was “inactive”; that for `CC(=O)OC1CC(C)OC(C)O1` (centres undefined) was “inactive”.
For `COC(=O)[C@H]1[C@H]2C[C@@H]3c4[nH]c5cc(OC)ccc5c4CCN3C[C@H]2C[C@@H](OC(=O)c2cc(OC)c(OC)c(OC)c2)[C@@H]1OC`, the AC50 was 24.9 µM (active).
In the case of `CCCC[C@H]1CN(CC2CCOCC2)C(=O)OC12CCN(C1(C)CCN(C(=O)c3c(C)ncnc3C)CC1)CC2`, the result was inactive.
